Where “and” joins values, the source holds several entries; their conditions need not be identical. Identical values can stand only once. Inconclusive results are not listed. A call without a number means that no potency is given here. Calls of active or inactive are those of the source. Calls follow the shape of the dose curve; as a rule, active = well fitted cell-killing curve with a large enough effect in the repeat runs; inconclusive = weak or mixed curves, or effect the other way; inactive = flat fitted curve, though single readings scatter.
Test: cAMP Responsive Elements (CRE) small molecule antagonists, cell-based qHTS assay: qHTS cell viability counter screen (AID 2060913); also: nearly all actives have a fitted effect of over 40% in size
Conditions: CRE-bla HEK293T viability, CellTiter-Glo luminescence, 5 h; series mostly up to 92.4 µM
In short: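 Steps: cells plated and held 18 hrs at 37 C/5% CO2; compounds and NKH477 (0.25 uM final) added; 3 hrs incubation; reporter substrate read; CellTiter-Glo added to measure cytotoxicity by luminescence.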
Potency is read from the fitted curve at half-maximal effect.

Row | Structure (SMILES) | Potency
1 | C=CCN(CC=C)C(=O)C(Cl)Cl | inactive
2 | CCC(C)Cl (stereo not given) | inactive
3 | NC(=O)C(Cl)(Cl)Cl | inactive
4 | Nc1ccc(Cc2ccc(N)c(Cl)c2)cc1Cl | inactive
5 | CC(C)O.CC(C)O.OCCN(CCO)CCO.OCCN(CCO)CCO.[Ti] | inactive
6 | CN(C)N=O | inactive
7 | CCCCCCCCCCCCCCCC[n+]1ccccc1 | 57 µM (active) and 54.5 µM (active) and 56.2 µM (active)
8 | CCCC1CCCCN1 (stereo not given) | inactive
9 | O=C(O)c1c(Cl)ccc2cc(Cl)cnc12 | inactive
10 | Nc1ccc(Cl)cc1C(=O)c1ccccc1F | inactive
11 | COC(=O)Nc1cccc(OC(=O)Nc2cccc(C)c2)c1 | inactive
12 | CCC12COCN1COC2 | inactive
13 | CC[C@]1(O)CC[C@H]2[C@@H]3CCC4=CCCC[C@@H]4[C@H]3CC[C@@]21C | inactive
14 | CC1(C)C(=O)NC(=O)NC1=O | inactive
15 | O=[N+]([O-])C(Br)(CO)CO | inactive

Test: cAMP Responsive Elements (CRE) small molecule agonists, cell-based qHTS assay: qHTS cell viability counter screen (AID 2060914); also: nearly all actives have a fitted effect of over 50% in size
Conditions: CRE-bla HEK293T viability, CellTiter-Glo luminescence, 5 h; series mostly up to 92.4 µM
In short: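 Cytotoxicity was measured as ATP luminescence (CellTiter-Glo, 30 min at room temperature) in the same wells as the CRE-bla FRET read-out. HEK293T CRE-bla cells had 3 h compound exposure at 37C/5% CO2.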

Row | Structure (SMILES) | Potency
16 | Cc1ccc(OP(=O)(Oc2ccc(C)cc2)Oc2ccc(C)cc2)cc1 | inactive
17 | CCOP(=S)(OCC)SCSC(C)(C)C | inactive
18 | CC(=O)/C=C/c1ccccc1 | inactive
19 | CC(C)CCCCCCCOC(=O)c1ccccc1C(=O)OCCCCCCCC(C)C | inactive
20 | CN1C(=O)COc2c(C(=O)NC3CN4CCC3CC4)cc(Cl)cc21 (stereo not given) | inactive
21 | CC(C)CC(C)Nc1ccc(Nc2ccccc2)cc1 (stereo not given) | inactive
22 | CC(C)Nc1nc(Cl)nc(NC(C)C)n1 | inactive
23 | CCCCc1ccccc1 | inactive
24 | COc1cc(OC)nc(Sc2cccc(Cl)c2C(=O)O)n1 | inactive
25 | CC(C)COC(=O)c1ccccc1C(=O)OCC(C)C | inactive
26 | C=CC(C)=O | inactive
27 | O=C1CN=C(c2ccccc2)c2cc(Cl)ccc2N1CC1CC1 | inactive
28 | CCCN(CCC)c1c([N+](=O)[O-])cc(C(C)C)cc1[N+](=O)[O-] | inactive
29 | Nc1nc(N)nc(Cl)n1 | inactive
30 | COCC(=O)N(c1c(C)cccc1C)C(C)C(=O)OC (stereo not given) | inactive
31 | NC1=NC(=O)C(c2ccccc2)O1 (stereo not given) | inactive
32 | CCOP(=S)(OCC)OP(=S)(OCC)OCC | inactive
33 | NCCc1cc(O)c(O)cc1O | inactive
34 | Oc1ccc(Cc2ccc(O)cc2)cc1 | inactive
35 | N[C@@H]1C[C@H]1c1ccccc1 | inactive

Row | Structure (SMILES) | Potency
36 | O=C(N/N=C/c1ccc([N+](=O)[O-])o1)c1cc([N+](=O)[O-])cc([N+](=O)[O-])c1O | inactive
37 | Nc1ccc([N+](=O)[O-])cc1 | 6.11 µM (active)
38 | BrCC(Br)c1ccccc1 (stereo not given) | inactive
39 | Cc1cc(Cl)ccc1O[C@H](C)C(=O)O | inactive
40 | Cc1cc(Cl)ccc1O | inactive
41 | C=CCN(CC=C)C(=O)C(Cl)Cl | inactive
42 | CCC(C)Cl (stereo not given) | inactive
43 | NC(=O)C(Cl)(Cl)Cl | inactive
44 | Nc1ccc(Cc2ccc(N)c(Cl)c2)cc1Cl | inactive
45 | CC(C)O.CC(C)O.OCCN(CCO)CCO.OCCN(CCO)CCO.[Ti] | inactive
46 | CN(C)N=O | inactive
47 | CCCCCCCCCCCCCCCC[n+]1ccccc1 | 47.9 µM (active) [middle of 4 runs]
48 | CCCC1CCCCN1 (stereo not given) | inactive
49 | O=C(O)c1c(Cl)ccc2cc(Cl)cnc12 | inactive
50 | Nc1ccc(Cl)cc1C(=O)c1ccccc1F | inactive
51 | COC(=O)Nc1cccc(OC(=O)Nc2cccc(C)c2)c1 | inactive
52 | CCC12COCN1COC2 | inactive
53 | CC[C@]1(O)CC[C@H]2[C@@H]3CCC4=CCCC[C@@H]4[C@H]3CC[C@@]21C | inactive
54 | CC1(C)C(=O)NC(=O)NC1=O | inactive
55 | O=[N+]([O-])C(Br)(CO)CO | inactive

From PubChem BioAssay (Tox21)
